NADH coupling: blocks coupling enzymes of NAD/NADH assays; coupled PK/LDH NADH assays, four targets; IC50, µM (doses to about 10 µM); 0.02% of 65,000 active; AID 774;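 active means single-dose screening hits from any of four coupled enzyme assays that gave an IC50 when retested across doses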;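 further: the DPM-DC format reads NADH fluorescence rather than 340 nm absorbance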
PMK inhibit: inhibitors of Streptococcus pneumoniae phosphomevalonate kinase; AID 539; purified PMK, PK/LDH-coupled NADH absorbance 340 nm; 0.49% of 65,000 active; inhibition, % at 10 µM;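 active means top-ranked compounds by inhibition in the single 10 µM screen, taking a fixed number of the strongest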
A340 absorber: compound absorbs light at 340 nm; compound absorbance at 340 nm, fold over control; fold change at 10 µM; 65,000 tested, under 10 active; AID 708;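 active means at 10 µM dose, initial 340 nm absorbance at least 2 fold that of control wells; inactive means change under 2 fold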;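 further: initial absorbance extrapolated from kinetic A340 decline of NADH oxidation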
Autofluor 339: intrinsic fluorescence of library compounds, ex339/em460 – biochemical, MLSMR library, data from DPM-DC assay, artefact control, profiling panel; fluorescence fold increase at 10 µM; compound autofluorescence, ex339/em460 nm, NADH buffer; hits give high values; 1 = no-compound wells, NADH background; AID 709; 5.5% of 65,000 active;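 active means at 10 µM, mean starting fluorescence two-fold or more over control wells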;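 further: signal is the first read of a kinetic run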
DPM-DC inhibit: S. pneumoniae DPM-DC inhibition. purified DPM-DC, PK/LDH coupled NADH fluorescence. calls only at 10 µM. 0.49% of 65,000 active. AID 556;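 active means the 320 compounds with the highest percent inhibition in the single-dose primary screen, excluding strongly autofluorescent ones, cut at about 32% in these data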;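 further: kinetic rate of NADH fluorescence loss reporting ADP formed by the decarboxylase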
Spn MK inh: blocks S. pneumoniae mevalonate kinase | purified MK, PK/LDH-coupled NADH absorbance 340 nm | 0.48% of 65,000 active | inhibition, % at 10 µM;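 active means ranked among the strongest by inhibition in the single 10 µM screen, a fixed top-ranked set picked for dose follow-up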
Each line names hits and unclear results; the compound was inactive in the other large screens; [ ] = another dose, or the depositor's remark. A selection: hits, their analogues and other compounds. The true share with any hit is near 6.5%.

N#Cc1c(-c2ccco2)cc(-c2ccccn2)nc1N	Autofluor 339 3.7 (not shown: DPM-DC inhibit)
CCOC(=O)NC1(NC2CCCCC2)Oc2ccccc2O1	none
Cc1cc(-c2ccccc2)nc(=O)[nH]1	none
N#Cc1c(N)n(CCOC(=O)c2cccc(Br)c2)c2nc3ccccc3nc12	Autofluor 339 2.4 (not shown: DPM-DC inhibit)
Cc1cc(C)n(-c2nc3ccccc3c(=O)n2OCC(=O)Nc2c(C)cccc2C)n1	none
FC(F)(F)c1cc(-c2ccco2)nc(-n2nc(C(F)(F)F)cc2C2CC2)n1	Autofluor 339 3.4
CCOC(=O)C1CCN(c2nc3cc(OC)ccc3cc2C#N)CC1	Autofluor 339 2.1
Cc1cc(-n2c(C)cc(C(=O)COc3ccc4ccc(=O)oc4c3)c2C)no1	Autofluor 339 4.22 (not shown: DPM-DC inhibit)
O=S(=O)(c1ccccc1)c1nc(-c2cccs2)oc1NCC1CCCO1 (stereo not drawn)	none
COC(=O)c1c(F)c(F)c(NCCO)c(F)c1F	none
CCCc1nnc(NC(=O)c2c(O)c3cccc4c3n(c2=O)CCC4)s1	Autofluor 339 2.82
O=C(CSc1ccc(-c2nc3ccccc3[nH]2)cn1)N1CCN(C(=O)c2ccco2)CC1	Autofluor 339 2.1 (not shown: DPM-DC inhibit)
O=C(NCc1ccco1)c1cc2ccc(O)cc2oc1=O	Autofluor 339 3.8 (not shown: DPM-DC inhibit)
CCOc1cccc(-c2nn3c(-c4ccco4)nnc3s2)c1	none
CCc1ccc2[nH]c(=O)c(CN(Cc3ccc(OC)cc3)Cc3nnnn3CCOC)cc2c1	none
Cc1c(C(=O)NCC2CCCO2)oc2ccc3c(c12)C(=O)CC(C)(C)O3 (stereo not drawn)	Autofluor 339 3
COC(=O)c1ccc(COc2ccc3c(C)c(C)c(=O)oc3c2C)o1	Autofluor 339 2
CNC(=O)c1cc2c(=O)n3cc(C)ccc3nc2n(C(C)C)c1=N	Autofluor 339 5.02 (not shown: DPM-DC inhibit)
NS(=O)(=O)c1cc2c(cc1Cl)NC=NS2(=O)=O	none
COCc1cc(C)nc2sc(C(=O)N3CCN(c4ccccc4)CC3)c(N)c12	none
CC12C=CC3(CN(Cc4ccccc4)C(=O)C3C1C(=O)NCc1ccco1)O2 (stereo not drawn)	none
CCN1CCN(c2nc3c(c(=O)[nH]c(=O)n3C)n2CCCSc2ncccn2)CC1	none
COc1ccc(OC)c(C2/C(=C(\O)c3c(C)nc4ccccn34)C(=O)C(=O)N2CCCN(C)C)c1 (stereo not drawn)	none
O=C(Cn1cnnn1)OCC(=O)c1ccc(Cl)s1	Autofluor 339 2.3
COc1cc(Cn2c(N)c(C#N)c3nc4ccccc4nc32)cc(OC)c1	Autofluor 339 3.9 (not shown: DPM-DC inhibit)
CC(C)c1nc(SCC(=O)NCc2ccc3c(c2)OCO3)c2c(=O)n(C)c(=O)n(C)c2n1	none
CN(c1ccc(F)cc1)S(=O)(=O)c1ccc2[nH]cc(C(=O)O)c(=O)c2c1	none
O=c1cc(-c2ccccc2)[nH]c2nc3ccccc3n12	Autofluor 339 2.48 (not shown: DPM-DC inhibit)
CCC(C)NC(=O)c1c(N)n(/N=C/c2cccnc2)c2nc3ccccc3nc12 (stereo not drawn)	Autofluor 339 3.1 (not shown: DPM-DC inhibit)
COc1ccc(NC(=O)c2cc3cc(OC)ccc3oc2=N)cc1	none
CCN(c1ccccc1)c1cc(C)nc2nc(C)nn12	none
O=c1ccc(Oc2nc(N3CCCCC3)nc(N3CCCCC3)n2)n[nH]1	none
COc1ccc(S(=O)(=O)c2c(N)n(Cc3ccco3)c3nc4ccccc4nc23)cc1	Autofluor 339 3.82 (not shown: DPM-DC inhibit)
Cc1cc2nnc(SCc3ccccc3)n2c(N)n1	none
COc1cccc(C2NC(=O)NC(O)(C(F)(F)F)C2C(=O)c2cccnc2)c1OC (stereo not drawn)	none
C=COC(=O)CSc1nc(-c2cccs2)ccc1C#N	Autofluor 339 2.1
Cc1ccc(S(=O)(=O)n2nc(-c3cccnc3)nc2N)cc1	none
CC1CCN(C(c2cc3cc4c(cc3[nH]c2=O)OCO4)c2nnnn2CC2CCCO2)CC1 (stereo not drawn)	Autofluor 339 3.8 (not shown: DPM-DC inhibit)
CCCOCCOC(=O)c1[nH]c2c(c1C)C(=O)CC(c1cc(OC)ccc1OC)C2 (stereo not drawn)	none
O=C(CSc1nnc(CNC(=O)c2cccs2)o1)Nc1cccc(C(F)(F)F)c1	none
CCOC(=O)c1cncc(NC(=O)c2ccccc2)c1	DPM-DC inhibit active
COc1ccc(CCN2CC(O)=C(c3nc4ccccc4c(=O)[nH]3)C2=N)cc1OC	Autofluor 339 2.3 (not shown: DPM-DC inhibit)
CCN1CCN(C(=O)c2nn(-c3ccc(C)cc3)c(=O)c3c2c2ccccc2n3C)CC1	none
O=C(O)CCc1n[nH]c(=S)[nH]c1=O	none
O=C1NCC2=C1C(c1ccc(Br)cc1)Nc1ccccc1N2 (stereo not drawn)	none
O=C(C1CCC(=O)N1Cc1ccccc1Cl)N1CCN(c2cccc(Cl)c2)CC1 (stereo not drawn)	none
CC1(C)Cc2c(c(-c3ccccc3)nc3[nH][nH]c(=O)c23)CO1	none
CCOC(=O)C(C)Sc1nc(-c2cccs2)ccc1C#N (stereo not drawn)	Autofluor 339 2.2 (not shown: DPM-DC inhibit)
CCN(CCCNC(=O)CN(C)S(=O)(=O)c1ccc2c(c1)CCC(=O)N2)c1cccc(C)c1	none
COc1ccc(CCC(=O)NCCc2cn3c(C)csc3n2)cc1	none
Cc1nnc(Sc2nc3c(c(=O)n(C)c(=O)n3C)n2Cc2ccc(Cl)cc2)s1	none
CCn1c(COc2ccccc2OC)nnc1SCC#N	none
O=C(c1cccn2c(=O)c3ccccc3nc12)N1CCN(Cc2ccc3c(c2)OCO3)CC1	Autofluor 339 5 (not shown: DPM-DC inhibit)
Cc1cc(C)c2c(N)c(C(=O)N3CCN(c4ncccn4)CC3)sc2n1	Autofluor 339 2.2
Cc1oc2nc(SCC(=O)N3CCCCC3)nc(N)c2c1C	none
O=C(c1cc2ccccc2o1)c1cccs1	none
COc1ccc(N(C(=O)C(C)C)S(=O)(=O)c2ccc3c(c2)n(C)c(=O)n3C)cc1	none
CC1CCCN(CC(=O)Nc2ccc(S(=O)(=O)NC3CCCCC3)cc2)C1 (stereo not drawn)	none
Cc1nn(C)c(C)c1NC(=O)CSc1nc(-c2ccccc2F)nc2c1cnn2-c1ccccc1	Autofluor 339 2.1
COc1ccc2c(c1)OC13CCN(C)CC1C2C(C(=O)c1ccc(F)cc1)C(=O)N3 (stereo not drawn)	none
CC1(C)CC(=O)c2cc(OCC(=O)N3CCN(c4ccccc4F)CC3)ccc2O1	PMK inhibit 26, Autofluor 339 2.6, DPM-DC inhibit active[may fluoresce]
CCOc1ccc(NC(=O)c2oc3ccccc3c2NC(=O)C2CC2)cc1	Autofluor 339 2.6
Cc1onc(-c2ccccc2Cl)c1C(=O)OCC(=O)N1CCCc2ccccc21	none
COC(=O)[C@@H](NC(=O)NC1CCCc2ccccc21)C(C)C (stereo partly drawn)	none

Bioassay records deposited in PubChem BioAssay by SRMLSC.
